# Test results reported in PubChem BioAssay (NCATS).
# Records with an inconclusive call do not appear. Where a call stands in place of a potency, no number is given. Calls of active or inactive are those of the source. Calls follow the shape of the dose curve; as a rule, active = well fitted curve in the direction sought with a large enough effect; inconclusive = small, poorly fitted or top-dose-only effect, or another doubt; inactive = no such curve, though single readings can be large; an effect the other way counts as inactive or inconclusive.
# Experiments:
# [1] = qHTS to identify inhibitors of the type 1 interferon - major histocompatibility complex class I in skeletal muscle: primary screen against the NCATS Mechanism Interrogation Plate v5.0 (MIPE) Libary (AID 1347411); also: nearly all actives have a fitted effect of over 65% in size; also: potency is read from the fitted curve at half-maximal effect
# Method in brief: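 Cells were genome-edited human myoblasts carrying a HiBit tag on endogenous HLA-B. They were treated with IFN-beta (4.0 ng/ml) and titrated compounds (top 46 uM) for 24 hrs before lytic HiBiT detection.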
# [2] = qHTS to identify inhibitors of the type 1 interferon - major histocompatibility complex class I in skeletal muscle: primary screen against the NCATS LOPAC collection (AID 1347405);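 also: lytic HiBiT luminescence reporting HLA-B protein level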
# Method in brief: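 Cells: C25cl48 human myoblasts, HiBiT-tagged HLA-B*08:01, stimulated with IFN-beta 4.0 ng/ml. Compounds are titrated 1:4.3 over 7 points from 46 uM final and incubated 24 hrs; endogenous MHC class I is quantified by HiBiT lytic luminescence.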
# [3] = qHTS for inhibitors of adenylyl cyclases using a fission yeast platform: a pilot screen against the NCATS LOPAC library (AID 1347410)
# Method in brief: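 Inhibition of GNAS-stimulated AC9 activity in S. pombe was inferred from derepression of a PKA-repressed fbp1-GFP reporter, measured as cytometric fluorescence after 18 h at 30C with compounds at up to 57 µM.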
# [4] = qHTS to identify inhibitors of the type 1 interferon - major histocompatibility complex class I in skeletal muscle: primary screen against the NCATS Pharmaceutical Collection (AID 1347407);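 also: luminescence of HiBiT knocked into endogenous HLA-B as interferon-induced MHC class I level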
# Method in brief: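 A qHTS format is used: 8-point, 1:5 compound series with 46 uM top final concentration, applied alongside 4 ng/ml IFN-beta to HLA-B*08:01-HiBiT knock-in myoblasts. Luminescence is measured after 24 h treatment.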
smiles,measurement,setting,value
Cc1cc(C(=O)Nc2cc(Nc3ccc4c(/C=C/c5ccccn5)n[nH]c4c3)ccc2F)n(C)n1,Potency,[1],29.4 µM (active)
Fc1ccc2[nH]ccc2c1-c1nc(N2CCOCC2)c2sc(CN3CCN(CC4CC4)CC3)cc2n1,Potency,[1],33 µM (active)
CCOC(=O)[C@@]1(CCCCCCOc2ccc(Cl)cc2)CO1,Potency,[1],inactive
NCCCC(=O)O,Potency,[2],inactive
same,outcome,[3],inactive
COc1ccccc1C(=O)Nc1cc2c(cc1N1CCCC1)n(C)c(=O)n2C,Potency,[1],inactive
CN1CC[C@@H](c2c(O)cc(O)c3c(=O)cc(-c4ccc(C(F)(F)F)cc4Cl)oc23)[C@@H]1CO,Potency,[1],13.1 µM (active)
CN1CCN(C2CCN(C(=O)Nc3cc(Oc4ccc(NC(=O)C5(C(=O)Nc6ccc(F)cc6)CC5)c(F)c4)ccn3)CC2)CC1,Potency,[1],20.8 µM (active)
O=C(NC[C@H](O)CN1CCc2ccccc2C1)c1ccnc(NC2CCC2)c1,Potency,[1],inactive
Oc1cccc(-c2c3nc(c(-c4cccc(O)c4)c4ccc([nH]4)c(-c4cccc(O)c4)c4nc(c(-c5cccc(O)c5)c5ccc2[nH]5)CC4)C=C3)c1,outcome,[4],inactive
CCCCNc1ncc(-c2ccc(CN3CCOCC3)cn2)c(NC2CCC(O)CC2)n1 (centres undefined),Potency,[1],inactive
NC(=O)c1ccccc1Nc1ccnc(Nc2cccc(O)c2)n1,Potency,[1],4.66 µM (active)
C=CCNC1=C2C[C@@H](C)C[C@H](OC)[C@H](O)[C@@H](C)/C=C(\C)[C@H](OC(N)=O)[C@@H](OC)/C=C\C=C(/C)C(=O)NC(=CC1=O)C2=O,Potency,[1],0.829 µM (active)
COc1ccc(-c2c(C)nn3c(NCCN4CCOCC4)cc(C)nc23)cc1OC,Potency,[1],inactive
